Source: PubChem BioAssay (Tox21)
Several values for one entry are separate records, joined by “and”; a condition that tells them apart may be missing. Equal values may be shown once. Results filed as inconclusive are left out. Some compounds were tested as several samples or in several runs, with calls that do not always agree. Activity calls are given as the source filed them. Unless noted, calls come from the whole dose curve; as a rule, active = well fitted curve in the direction sought with a large enough effect in the repeat runs; inconclusive = weak or mixed curves; inactive = no such curve, though single readings can be large; an effect the other way counts as inactive or inconclusive.

Key:
[1] = A CellTox Green Cytotoxicity Assay to monitor cytotoxicity in HEK293 cells - 32 hour (AID 1224881); note: nearly all actives have a fitted effect of over 40% in size; note: potency is the fitted concentration of half-maximal effect; for cytotoxicity increase: % is set by controls: 0 for no effect and ±100 for the full control effect
Outline: (§1)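 HEK293 cells, 600/well, were preincubated 5 hours and then exposed to compounds at 37 C for up to 40 hours. A cell-impermeant cyanine dye staining dead-cell DNA was read by fluorescence at 0, 8, 16, 24, 32 and 40 h time points.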

[2] = A CellTox Green Cytotoxicity Assay to monitor cytotoxicity in HepG2 cells - 0 hour (AID 1224882); note: nearly all actives have a fitted effect of over 35% in size; note: potency is the fitted concentration of half-maximal effect; for Cytotoxicity: % is set by controls: 0 for no effect and ±100 for the full control effect
Outline: (§2)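 HepG2 cells, 600/well, preincubated 5 h with CellTox Green dye, then exposed to Tox21 compounds in DMSO at 37 C for up to 40 h. Dead-cell DNA fluorescence read at the indicated time point.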

[3] = A CellTox Green Cytotoxicity Assay to monitor cytotoxicity in HepG2 cells - 32 hour (AID 1224883); note: nearly all actives have a fitted effect of over 50% in size; note: potency is the fitted concentration of half-maximal effect; for cytotoxicity increase: % is set by controls: 0 for no effect and ±100 for the full control effect
Outline: as §2

[4] = qHTS RealTime-Glo MT Cell Viability Assay in HepG2 cells - 16 hour (AID 1224885); note: nearly all actives have a fitted effect of over 50% in size; note: potency is the fitted concentration of half-maximal effect
Outline: (§3)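 Tox21 10K library screened in qHTS format on HepG2 cells carrying RealTime-Glo reagents. Compounds were added after a 5 h preincubation, and the luminescent signal from continuous culture was measured repeatedly during 40 h treatment.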

[5] = qHTS RealTime-Glo MT Cell Viability Assay in HEK293 cells - 24 hour (AID 1224886); note: nearly all actives have a fitted effect of over 50% in size; note: potency is the fitted concentration of half-maximal effect
Outline: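 Luminescence generated by NanoLuc from substrate produced by living HEK293 cells served as the viability signal. Each value reflects the reading at its stated time point during continuous 40 h compound exposure at 37 C.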

[6] = qHTS RealTime-Glo MT Cell Viability Assay in HEK293 cells - 8 hour (AID 1224887); note: nearly all actives have a fitted effect of over 50% in size; note: potency is the fitted concentration of half-maximal effect
Outline: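 600 cells/well were plated with the nonlytic NanoLuc/prosubstrate reagent, pre-incubated 5 h, then given 23 nL of compound in DMSO. Incubation at 37 C for 40 h, with luminescence from viable-cell-reduced substrate read repeatedly from 0 h.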

[7] = A CellTox Green Cytotoxicity Assay to monitor cytotoxicity in HEK293 cells - 16 hour (AID 1224888); note: nearly all actives have a fitted effect of over 35% in size; note: potency is the fitted concentration of half-maximal effect
Outline: as §1

[8] = qHTS RealTime-Glo MT Cell Viability Assay in HepG2 cells - 0 hour (AID 1224889)
Outline: as §3

[9] = A CellTox Green Cytotoxicity Assay to monitor cytotoxicity in HepG2 cells - 8 hour (AID 1224890); note: nearly all actives have a fitted effect of over 45% in size; note: potency is the fitted concentration of half-maximal effect
Outline: as §2

[10] = qHTS assay to identify small molecule antagonists of the estrogen receptor alpha (ER-alpha) signaling pathway using the BG1 cell line in the presence of 0.1 nM 17-beta-estradiol - cell viability counter screen (AID 1259241); note: nearly all actives have a fitted effect of over 40% in size; note: potency is the fitted concentration of half-maximal effect
Outline: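 VM7Luc4E2 cells (endogenous ER-alpha, 4×ERE-luciferase), hormone-starved 5 days in charcoal-stripped FBS, were treated with compounds plus 0.1 nM 17beta-estradiol for 22 hr at 37C; viability read in same wells as CellTiter-Fluor live-cell protease fluorescence.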

[11] = qHTS assay to identify small molecule antagonists of the androgen receptor (AR) signaling pathway using the MDA cell line in the presence of 0.5 nM R1881 - cell viability counter screen (AID 1259242); note: nearly all actives have a fitted effect of over 45% in size; note: potency is the fitted concentration of half-maximal effect
Outline: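 MDA-kb2 cells (MMTV-luciferase, AR/GR responsive) were treated with compounds plus 0.5 nM R1881 (final) for 16 hr at 37C, 0% CO2. Viability was then read in the same wells as live-cell protease fluorescence (CellTiter-Fluor, 30 min).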

[12] = qHTS assay to identify small molecule HDAC inhibitors (AID 1259364); note: nearly all actives have a fitted effect of over 45% in size; note: potency is the fitted concentration of half-maximal effect
Outline: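 Wild-type HCT-116 cells, plated overnight at 37 C, exposed to compounds 2 hr at 37 C; luminogenic HDAC-Glo substrate then added 30 min at room temperature. Luminescence reports relative endogenous class I/II HDAC activity.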

[13] = qHTS assay to identify small molecule HDAC inhibitors - cell viability counter screen (AID 1259365); note: nearly all actives have a fitted effect of over 50% in size; note: potency is the fitted concentration of half-maximal effect
Outline: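 Wild-type HCT-116 cells were seeded at 1,500 per well, incubated overnight at 37 C, then exposed to compounds in DMSO for 2hr. Viability was read by CellTiter-Glo luminescence after 30min at room temperature.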

[14] = qHTS assay to identify small molecule antagonists of the sonic hedgehog signaling (Shh) pathway - cell viability counter screen (AID 1259367); note: nearly all actives have a fitted effect of over 55% in size; note: potency is the fitted concentration of half-maximal effect
Outline: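 NIH/3T3-derived Gli1-Luc reporter cells (2,000 per well) rested 4 hr at 37 C, then received DMSO compounds plus conditioned medium. After 23 hr of treatment, CellTiter-Fluor was added for 1 hr at 37C and fluorescence read.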

[15] = qHTS assay to identify small molecule agonists of the sonic hedgehog signaling (Shh) pathway (AID 1259368; calls by dose curve; note: nearly all actives have a fitted effect of over 15% in size; note: potency is the fitted concentration of half-maximal effect)
Outline: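 NIH/3T3-derived 3T3Gli1-Luc cells with stably integrated Gli1-driven firefly luciferase, 2,000 cells/well, compounds added after 4 hr. Incubated 24 hr at 37C, 5% CO2; luminescence read after 30 min with luciferase reagent at room temperature.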

[16] = target: Androgen receptor (Homo sapiens) (UniProt P10275); test: qHTS assay to identify small molecule antagonists of the androgen receptor (AR) signaling pathway using the MDA cell line in the presence of 0.5 nM R1881 (AID 1259243)
Outline: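 MDA-kb2 cells (MMTV-luciferase, responsive to AR and GR) at 3,000/well, rested 5 h at 37C, 0% CO2, then given compounds plus 0.5 nM R1881 (final) for 16 hr. Luciferase read with ONE-Glo after 30 min at room temperature.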

[17] = target: Estrogen receptor (Homo sapiens) (UniProt P03372); test: qHTS assay to identify small molecule antagonists of the estrogen receptor alpha (ER-alpha) signaling pathway using the BG1 cell line in the presence of 0.1 nM 17-beta-estradiol (AID 1259244); note: nearly all actives have a fitted effect of over 50% in size; note: potency is the fitted concentration of half-maximal effect
Outline: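 VM7Luc4E2 cells (endogenous full-length ER-alpha, 4×ERE-luciferase), kept 5 days in phenol red-free, charcoal-stripped FBS medium; 4,000 cells/well. Compounds added with 0.1 nM (final) 17beta-estradiol, 22 hr at 37C; luminescence read with ONE-Glo after 30 min.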

[18] = qHTS assay to identify small molecule phospholipidosis (PLD) inducers (AID 1259344; active = well fitted curve in the direction sought with a large enough effect; an effect the other way counts as inactive or inconclusive; note: % is set by controls: 0 for no effect and ±100 for the full control effect)
Outline: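 HepG2 cells on collagen I, attached 4 h at 37 C, were co-treated with compound and LipidTOX Red dye for 24 h at 37 C, then fixed with paraformaldehyde plus Hoechst 33342 and imaged by high-content microscopy for phospholipid accumulation.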

[19] = qHTS assay to identify small molecule agonists of the sonic hedgehog signaling (Shh) pathway - cell viability counter screen (AID 1259366); note: nearly all actives have a fitted effect of over 50% in size; note: potency is the fitted concentration of half-maximal effect
Outline: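 NIH/3T3-derived 3T3 Gli1-Luc cells (stable Gli1-responsive firefly luciferase reporter) were seeded, rested 4 hr at 37 C/5% CO2, then exposed to compounds in DMSO for 24 hr; viability was read by CellTiter-Fluor fluorescence in the same wells.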

[20] = A CellTox Green Cytotoxicity Assay to monitor cytotoxicity in HEK293 cells - 8 hour (AID 1224884); note: % is set by controls: 0 for no effect and ±100 for the full control effect; nearly all actives have a fitted effect of over 35% in size
Outline: as §1

Sequence of Estrogen receptor (Homo sapiens) (P03372 whole entry, looked up): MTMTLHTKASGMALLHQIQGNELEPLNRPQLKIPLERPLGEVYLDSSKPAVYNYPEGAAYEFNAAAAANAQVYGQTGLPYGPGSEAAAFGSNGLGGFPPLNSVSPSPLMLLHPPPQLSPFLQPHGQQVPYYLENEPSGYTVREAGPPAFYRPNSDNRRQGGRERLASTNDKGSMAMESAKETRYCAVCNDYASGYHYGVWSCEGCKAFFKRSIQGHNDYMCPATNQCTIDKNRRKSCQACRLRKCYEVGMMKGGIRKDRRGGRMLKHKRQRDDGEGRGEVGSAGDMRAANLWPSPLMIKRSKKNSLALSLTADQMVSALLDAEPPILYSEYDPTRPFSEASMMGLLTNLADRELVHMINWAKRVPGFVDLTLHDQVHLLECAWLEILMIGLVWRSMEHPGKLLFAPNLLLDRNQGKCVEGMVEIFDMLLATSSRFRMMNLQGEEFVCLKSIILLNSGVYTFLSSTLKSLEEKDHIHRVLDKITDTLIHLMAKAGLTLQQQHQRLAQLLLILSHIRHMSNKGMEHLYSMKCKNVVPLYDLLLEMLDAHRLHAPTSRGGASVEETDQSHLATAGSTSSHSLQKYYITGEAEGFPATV
Sequence of Androgen receptor (Homo sapiens) (P10275 whole entry, looked up): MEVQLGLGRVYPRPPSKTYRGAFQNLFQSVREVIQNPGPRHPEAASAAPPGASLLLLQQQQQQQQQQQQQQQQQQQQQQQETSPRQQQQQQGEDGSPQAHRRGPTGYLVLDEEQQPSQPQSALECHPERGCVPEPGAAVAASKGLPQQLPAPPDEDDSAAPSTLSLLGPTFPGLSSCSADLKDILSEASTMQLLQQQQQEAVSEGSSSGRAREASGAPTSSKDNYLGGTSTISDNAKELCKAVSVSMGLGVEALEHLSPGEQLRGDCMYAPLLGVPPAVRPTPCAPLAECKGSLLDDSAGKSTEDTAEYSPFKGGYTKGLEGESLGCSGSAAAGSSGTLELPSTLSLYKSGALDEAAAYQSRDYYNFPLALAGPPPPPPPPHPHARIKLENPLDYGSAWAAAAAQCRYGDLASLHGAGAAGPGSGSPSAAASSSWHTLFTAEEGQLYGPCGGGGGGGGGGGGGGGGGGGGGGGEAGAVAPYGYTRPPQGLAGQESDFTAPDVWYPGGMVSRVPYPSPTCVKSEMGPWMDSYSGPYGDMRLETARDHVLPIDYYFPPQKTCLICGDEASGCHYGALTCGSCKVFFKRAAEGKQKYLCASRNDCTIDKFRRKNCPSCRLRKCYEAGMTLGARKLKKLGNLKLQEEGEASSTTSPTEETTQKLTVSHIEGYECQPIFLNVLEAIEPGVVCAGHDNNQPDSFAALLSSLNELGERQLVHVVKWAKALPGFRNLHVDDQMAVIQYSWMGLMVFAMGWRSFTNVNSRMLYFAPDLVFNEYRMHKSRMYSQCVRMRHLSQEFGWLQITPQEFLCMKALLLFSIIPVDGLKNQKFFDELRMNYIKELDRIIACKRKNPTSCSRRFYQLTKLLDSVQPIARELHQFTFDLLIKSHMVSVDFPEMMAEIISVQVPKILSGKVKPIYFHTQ

CCC(C)[O-].CCC(C)[O-].CCOC(=O)/C=C(/C)[O-].[Al+3]
inactive: Potency [1] | Potency [2] | Potency [3] | Potency [4] | Potency [5] | Potency [6] | Potency [7] | Potency [8] | Potency [9] | Potency [10] | Potency [11] | Potency [12] | Potency [13] | Potency [14] | Potency [15]

CN(C)c1ccc(C(=C2C=CC(=[N+](C)C)C=C2)c2ccc(N(C)C)cc2)cc1
active: Potency [3] 10.9 µM and 11 µM and 19 µM | Potency [4] 21.8 µM and 24.5 µM | Potency [5] 5.47 µM and 7.76 µM and 3.01 µM | Potency [6] 21.8 µM and 43.6 µM | Potency [10] 8.59 µM and 6.86 µM and 5.31 µM | Potency [11] 7.66 µM and 6.86 µM and 3.35 µM | Potency [16] 1.53 µM and 3.44 µM and 1.88 µM | Potency [17] 1.71 µM and 3.86 µM and 3.35 µM | Potency [12] 9.64 µM and 8.63 µM and 11.9 µM | Potency [13] 13.6 µM and 27.3 µM and 11.9 µM | Potency [19] 9.64 µM and 30.6 µM and 13.3 µM | Potency [14] 9.64 µM and 30.6 µM and 10.6 µM
inactive: Potency [1] | Potency [2] | Potency [7] | Potency [8] | Potency [9] | Potency [18] | Potency [15]

CCCCOC(=O)CC
inactive: Potency [1] | Potency [2] | Potency [20] | Potency [4] | Potency [5] | Potency [6] | Potency [7] | Potency [8] | Potency [9] | Potency [10] | Potency [11] | Potency [12] | Potency [13] | Potency [19] | Potency [14] | Potency [15]

O=c1[nH]c(=O)n([C@H]2C[C@H](O)[C@@H](CO)O2)cc1F
active: Potency [2] 5.35 µM | Potency [3] 6.01 µM | Potency [9] 6.01 µM
inactive: Potency [1] | Potency [4] | Potency [6] | Potency [7] | Potency [8] | Potency [10] | Potency [11] | Potency [17] | Potency [18] | Potency [12] | Potency [19] | Potency [14] | Potency [15]

COc1ccc(-c2coc3cc(O)ccc3c2=O)cc1
active: Potency [12] 1.54 µM | Potency [15] 9.69 µM
inactive: Potency [1] | Potency [2] | Potency [3] | Potency [5] | Potency [6] | Potency [8] | Potency [9] | Potency [10] | Potency [11] | Potency [17] | Potency [13] | Potency [19] | Potency [14]

COC(=O)C1=C(C)NC(C)=C(C(=O)OCCN2CCN(C(c3ccccc3)c3ccccc3)CC2)C1c1cccc([N+](=O)[O-])c1 (stereo not drawn)
inactive: Potency [1] | Potency [2] | Potency [3] | Potency [7] | Potency [9] | Potency [10] | Potency [11] | Potency [18] | Potency [12] | Potency [13] | Potency [19] | Potency [15]

O=C1CCc2ccc(OCCCCN3CCN(c4cccc(Cl)c4Cl)CC3)cc2N1
inactive: Potency [1] | Potency [2] | Potency [7] | Potency [8] | Potency [9] | Potency [18] | Potency [12] | Potency [13] | Potency [14] | Potency [15]
active: Potency [3] 26.8 µM | Potency [5] 9.52 µM | Potency [6] 21.3 µM | Potency [11] 29.8 µM

C[C@@H](O)[C@H](N)C(=O)O
inactive: cytotoxicity increase [1] -5.17% [at 15.8 µM] | cytotoxicity [2] 7.45% [at 15.8 µM] | cytotoxicity increase [3] 4.24% [at 15.8 µM] | activity change, negative = cytotoxicity [5] 0.683% [at 15.8 µM] | activity change, negative = cytotoxicity [6] -0.878% [at 15.8 µM] | activity change [7] -2.81% [at 15.8 µM, stronger effect = higher value] | activity change, negative = cytotoxicity [8] 0.322% [at 15.8 µM] | cytotoxicity increase [9] 6.73% [at 15.8 µM] | activity change, negative = cytotoxicity [10] -3.81% [at 19 µM] | viability change, negative = cytotoxic [11] 0.742% [at 19 µM] | Potency [18] | activity change, negative = inhibition [12] -3.34% [at 19 µM] | activity change, negative = cytotoxicity [13] -2.68% [at 19 µM] | viability change, negative = cytotoxic [19] 6.05% [at 19 µM] | viability change, negative = cytotoxic [14] 3.97% [at 19 µM] | activity change [15] 0.344% [at 18.9 µM, stronger effect = higher value]

CCCCCCCCCCCCCCCC[N+](C)(C)CC
54.6 µM (active) and inactive: Potency [14]
active: Potency [1] 39 µM and 21.3 µM | Potency [3] 17.4 µM and 19 µM | Potency [4] 49.1 µM and 23.9 µM | Potency [5] 8.74 µM and 4.77 µM | Potency [6] 21.9 µM | Potency [7] 55.1 µM | Potency [9] 55.1 µM and 19 µM | Potency [17] 27.4 µM and 26.6 µM | Potency [19] 68.8 µM
inactive: Potency [2] | Potency [8] | Potency [10] | Potency [18] | Potency [12] | Potency [13] | Potency [15]

COC1=C(OC)C(=O)C(CCCCCCCCCCO)=C(C)C1=O
active: Potency [5] 4.25 µM | Potency [6] 1.69 µM | Potency [16] 29.8 µM
inactive: Potency [1] | Potency [2] | Potency [3] | Potency [7] | Potency [8] | Potency [9] | Potency [11] | Potency [18] | Potency [12] | Potency [13] | Potency [19] | Potency [14] | Potency [15]

CCN(CC)C(=O)c1cc(S(=O)(=O)Cc2ccccc2)c(N2CCC(c3ccccc3)CC2)cc1N(CC)CCN(C)C
active: Potency [1] 19.3 µM | Potency [3] 15.3 µM | Potency [5] 13.6 µM | Potency [6] 17.2 µM | Potency [9] 19.3 µM | Potency [19] 13.5 µM | Potency [14] 9.58 µM
inactive: Potency [2] | Potency [8] | Potency [10] | Potency [17] | Potency [18] | Potency [12] | Potency [13]

O=C(O)c1cc(-c2ccc(F)cc2F)ccc1O
inactive: Potency [1] | Potency [2] | Potency [3] | Potency [4] | Potency [5] | Potency [6] | Potency [7] | Potency [8] | Potency [9] | Potency [10] | Potency [11] | Potency [17] | Potency [18] | Potency [12] | Potency [13] | Potency [19] | Potency [14] | Potency [15]

Cc1ccc(C(=O)O)cc1
inactive: Potency [1] | Potency [2] | Potency [20] | Potency [4] | Potency [5] | Potency [6] | Potency [7] | Potency [8] | Potency [9] | Potency [10] | Potency [11] | Potency [12] | Potency [19] | Potency [14] | Potency [15]
